Substitutions are numbered along the chain they refer to.

Binding signal data for 14 sequences are collected here from PMC8384837, “Expanding the binding specificity for RNA recognition by a PUF domain”.

What all share (test): yeast three-hybrid, YBZ-1, SC-Leu-His + 0.5 mM 3-AT, 4 days
Details in all cases: tags: N-Gal4 AD-HA kept; label: inside an RPR1-promoter hybrid RNA with tandem MS2 sites; ssRNA

One test deals with PUM1 PUF domain R7-KFR (Homo sapiens, UniProt Q14671 828-1176, S1079K;N1080F;E1083R). Summed up: (§1)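 The interaction score is the logarithmic change in variant frequency from input to selection. It uses log2, with a pseudocount of 1 for absent variants, and frequencies came from PCR-amplified, Illumina-sequenced repeat regions. The libraries were Pumilio-1 PUF domains randomized at the three base-contacting residues per repeat, co-expressed with matching RNA elements in strain YBZ-1 (LexA–MS2 coat fusion, HIS3 reporter). Plating lasted four days on SC-Leu (input) or SC-Leu-His + 0.5 mM 3-AT (selection).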

For the next test, the target named is PUM1 PUF domain R3-GRG (Homo sapiens, UniProt Q14671 828-1176, C935G;Q939G). The method, boiled down:
as §1

Another test deals with PUM1 PUF domain R5-RSM (Homo sapiens, UniProt Q14671 828-1176, C1007R;R1008S;Q1011M). The method, boiled down: as §1
For the next test, the target named is PUM1 PUF domain R3-LFL (Homo sapiens, UniProt Q14671 828-1176, C935L;R936F;Q939L). The method, boiled down:
as §1

A further test addresses PUM1 PUF domain R3-MRG (Homo sapiens, UniProt Q14671 828-1176, C935M;Q939G). Summed up: as §1
Another test addresses PUM1 PUF domain R3-GWL (Homo sapiens, UniProt Q14671 828-1176, C935G;R936W;Q939L). Summed up: as §1
A further test addresses PUM1 PUF domain R5-KRS (Homo sapiens, UniProt Q14671 828-1176, C1007K;Q1011S). Summed up: as §1
For the next test, the target named is PUM1 PUF domain R4-MFN (Homo sapiens, UniProt Q14671 828-1176, N971M;H972F;Q975N). The method, boiled down:
as §1

A further test concerns the target PUM1 PUF domain R3-VRS (Homo sapiens, UniProt Q14671 828-1176, C935V;Q939S). The method, boiled down: as §1
For the next test, the target named is T1, PUM1 PUF domain R6-IWK (Homo sapiens, UniProt Q14671 828-1176, N1043I;Y1044W;Q1047K).
T1 sequence: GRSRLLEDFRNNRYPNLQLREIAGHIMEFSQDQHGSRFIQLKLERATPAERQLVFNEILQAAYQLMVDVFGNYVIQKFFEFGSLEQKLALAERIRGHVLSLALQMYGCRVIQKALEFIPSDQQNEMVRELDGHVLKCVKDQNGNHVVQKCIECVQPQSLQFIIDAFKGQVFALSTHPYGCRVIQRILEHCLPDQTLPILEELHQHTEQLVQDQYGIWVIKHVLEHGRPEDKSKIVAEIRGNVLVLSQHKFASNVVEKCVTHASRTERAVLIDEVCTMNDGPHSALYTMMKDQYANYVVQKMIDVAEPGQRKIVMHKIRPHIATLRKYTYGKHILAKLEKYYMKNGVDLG
The method, boiled down:
as §1

In a further test the target is PUM1 PUF domain R5-NVA (Homo sapiens, UniProt Q14671 828-1176, C1007N;R1008V;Q1011A). Summed up:
as §1

Another test concerns the target PUM1 PUF domain R5-KSK (Homo sapiens, UniProt Q14671 828-1176, C1007K;R1008S;Q1011K). Summed up: as §1
Another test deals with PUM1 PUF domain R1-GYK (Homo sapiens, UniProt Q14671 828-1176, S863G;R864Y;Q867K). Summed up: as §1
The next test has as its target PUM1 PUF domain R1-RLV (Homo sapiens, UniProt Q14671 828-1176, S863R;R864L;Q867V). The method, boiled down:
as §1

For another test, the target named is PUM1 PUF domain R3-RCD (Homo sapiens, UniProt Q14671 828-1176, C935R;R936C;Q939D). The method, boiled down:
as §1

In the next test the target is PUM1 PUF domain R8-KKA (Homo sapiens, UniProt Q14671 828-1176, N1122K;Y1123K;Q1126A). The method, boiled down:
as §1

Another test addresses T2, PUM1 PUF domain R6-TWA (Homo sapiens, UniProt Q14671 828-1176, N1043T;Y1044W;Q1047A).
T2 sequence: T1 sequence with I216T, K220A
The method, boiled down: as §1

A further test has as its target PUM1 PUF domain R4-FNI (Homo sapiens, UniProt Q14671 828-1176, N971F;H972N;Q975I). Summed up:
as §1

The target in a further test is PUM1 PUF domain R1-KNR (Homo sapiens, UniProt Q14671 828-1176, S863K;R864N;Q867R). Summed up: as §1
The target of another test is PUM1 PUF domain R7-TVV (Homo sapiens, UniProt Q14671 828-1176, S1079T;N1080V;E1083V). Summed up:
as §1

PUM1 PUF domain R5-KRS, sequence (Q14671 828-1176 C1007K/Q1011S): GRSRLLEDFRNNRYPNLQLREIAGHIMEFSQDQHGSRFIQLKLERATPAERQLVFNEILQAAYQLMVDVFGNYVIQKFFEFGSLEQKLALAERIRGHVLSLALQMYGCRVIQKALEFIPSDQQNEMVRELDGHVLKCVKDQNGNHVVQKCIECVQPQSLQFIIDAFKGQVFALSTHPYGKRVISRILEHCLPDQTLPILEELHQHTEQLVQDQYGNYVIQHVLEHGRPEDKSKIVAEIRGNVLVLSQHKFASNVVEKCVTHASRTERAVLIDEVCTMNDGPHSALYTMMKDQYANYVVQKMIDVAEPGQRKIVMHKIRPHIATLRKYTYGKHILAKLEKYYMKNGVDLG

Turning to “GGCUAGAACUAGUGGAUCCCCCGGCGCCCGGCGGCUCGAGCCCGGGUAAGUCUAAAUAGUCUGCAUGCCGCCGGGCGCCAUGCCUGCAGGUCGACUCUAGAAAACAUG”, the binding signal in the test with PUM1 PUF domain R7-KFR was 5.33 log2 enrichment (interaction score).
On to “GGCUAGAACUAGUGGAUCCCCCGGCGCCCGGCGGCUCGAGCCCGGGUAAGUGUAAAUAGUCUGCAUGCCGCCGGGCGCCAUGCCUGCAGGUCGACUCUAGAAAACAUG”, for which the binding signal with PUM1 PUF domain R3-GRG is 2.99 log2 enrichment (interaction score); with PUM1 PUF domain R5-RSM, 1.04 log2 enrichment (interaction score); in the test with PUM1 PUF domain R3-LFL, 1.59 log2 enrichment (interaction score); in the test with PUM1 PUF domain R3-MRG, 0.61 log2 enrichment (interaction score); in the test with PUM1 PUF domain R3-GWL, 3.81 log2 enrichment (interaction score); in the test with PUM1 PUF domain R5-KRS, 1.71 log2 enrichment (interaction score). The binding signal in the test with PUM1 PUF domain R4-MFN is 2.97 log2 enrichment (interaction score); with PUM1 PUF domain R3-VRS, 3.88 log2 enrichment (interaction score); with PUM1 PUF domain R6-IWK it was 2.18 log2 enrichment (interaction score).
As to “GGCUAGAACUAGUGGAUCCCCCGGCGCCCGGCGGCUCGAGCCCGGGUAAGUGUUAAUAGUCUGCAUGCCGCCGGGCGCCAUGCCUGCAGGUCGACUCUAGAAAACAUG”, the binding signal is 3.41 log2 enrichment (interaction score) with PUM1 PUF domain R5-KRS and 3.11 log2 enrichment (interaction score) with PUM1 PUF domain R5-NVA.
Take “GGCUAGAACUAGUGGAUCCCCCGGCGCCCGGCGGCUCGAGCCCGGGUAAGUGUCAAUAGUCUGCAUGCCGCCGGGCGCCAUGCCUGCAGGUCGACUCUAGAAAACAUG”: the binding signal with PUM1 PUF domain R5-KSK is 3.19 log2 enrichment (interaction score); in the test with PUM1 PUF domain R5-RSM, 3.66 log2 enrichment (interaction score); in the test with PUM1 PUF domain R5-KRS it was 3.74 log2 enrichment (interaction score).
As to “GGCUAGAACUAGUGGAUCCCCCGGCGCCCGGCGGCUCGAGCCCGGGUAAGUGUAAAUCGUCUGCAUGCCGCCGGGCGCCAUGCCUGCAGGUCGACUCUAGAAAACAUG”, the binding signal was 5.06 log2 enrichment (interaction score) with PUM1 PUF domain R1-GYK and 2.36 log2 enrichment (interaction score) in the test with PUM1 PUF domain R1-RLV.
For the sequence “GGCUAGAACUAGUGGAUCCCCCGGCGCCCGGCGGCUCGAGCCCGGGUAAGUGUAAUUAGUCUGCAUGCCGCCGGGCGCCAUGCCUGCAGGUCGACUCUAGAAAACAUG”, the binding signal is 2.8 log2 enrichment (interaction score) in the test with PUM1 PUF domain R3-MRG, 3.82 log2 enrichment (interaction score) with PUM1 PUF domain R3-GWL and 3.1 log2 enrichment (interaction score) in the test with PUM1 PUF domain R3-RCD.
Turning to “GGCUAGAACUAGUGGAUCCCCCGGCGCCCGGCGGCUCGAGCCCGGGUAAGCGUAAAUAGUCUGCAUGCCGCCGGGCGCCAUGCCUGCAGGUCGACUCUAGAAAACAUG”, the binding signal in the test with PUM1 PUF domain R8-KKA is 2.4 log2 enrichment (interaction score).
As to “GGCUAGAACUAGUGGAUCCCCCGGCGCCCGGCGGCUCGAGCCCGGGUAAGUGAAAAUAGUCUGCAUGCCGCCGGGCGCCAUGCCUGCAGGUCGACUCUAGAAAACAUG”, the binding signal with PUM1 PUF domain R6-TWA was 4.52 log2 enrichment (interaction score); in the test with PUM1 PUF domain R6-IWK, 5.15 log2 enrichment (interaction score).
Take “GGCUAGAACUAGUGGAUCCCCCGGCGCCCGGCGGCUCGAGCCCGGGUAAGUGUAUAUAGUCUGCAUGCCGCCGGGCGCCAUGCCUGCAGGUCGACUCUAGAAAACAUG”: in the test with PUM1 PUF domain R4-FNI, the binding signal is 2.63 log2 enrichment (interaction score).
As for “GGCUAGAACUAGUGGAUCCCCCGGCGCCCGGCGGCUCGAGCCCGGGUAAGUGUAAAUUGUCUGCAUGCCGCCGGGCGCCAUGCCUGCAGGUCGACUCUAGAAAACAUG”, the values for the binding signal with PUM1 PUF domain R1-KNR and with PUM1 PUF domain R1-RLV were 6.76 log2 enrichment (interaction score) and 2.9 log2 enrichment (interaction score), respectively.
For the sequence “GGCUAGAACUAGUGGAUCCCCCGGCGCCCGGCGGCUCGAGCCCGGGUAAGUUUAAAUAGUCUGCAUGCCGCCGGGCGCCAUGCCUGCAGGUCGACUCUAGAAAACAUG”, the binding signal with PUM1 PUF domain R7-KFR is 6.28 log2 enrichment (interaction score); with PUM1 PUF domain R7-TVV, 3.71 log2 enrichment (interaction score).
With “GGCUAGAACUAGUGGAUCCCCCGGCGCCCGGCGGCUCGAGCCCGGGUAAGUGUAAGUAGUCUGCAUGCCGCCGGGCGCCAUGCCUGCAGGUCGACUCUAGAAAACAUG”, the binding signal with PUM1 PUF domain R3-GRG was 0.98 log2 enrichment (interaction score); in the test with PUM1 PUF domain R3-LFL, 4.75 log2 enrichment (interaction score); with PUM1 PUF domain R3-MRG it was 5.6 log2 enrichment (interaction score); with PUM1 PUF domain R3-GWL, 1.08 log2 enrichment (interaction score); with PUM1 PUF domain R3-RCD, 2.53 log2 enrichment (interaction score); with PUM1 PUF domain R3-VRS, 0.45 log2 enrichment (interaction score).
Take “GGCUAGAACUAGUGGAUCCCCCGGCGCCCGGCGGCUCGAGCCCGGGUAAGUGUGAAUAGUCUGCAUGCCGCCGGGCGCCAUGCCUGCAGGUCGACUCUAGAAAACAUG”: in the test with PUM1 PUF domain R5-RSM, the binding signal was 0.3 log2 enrichment (interaction score).
In the case of “GGCUAGAACUAGUGGAUCCCCCGGCGCCCGGCGGCUCGAGCCCGGGUAAGUGUAAAUGGUCUGCAUGCCGCCGGGCGCCAUGCCUGCAGGUCGACUCUAGAAAACAUG”, the binding signal with PUM1 PUF domain R1-KNR was 3.86 log2 enrichment (interaction score); in the test with PUM1 PUF domain R1-GYK, 0.96 log2 enrichment (interaction score).
